Out of some 77,000 compounds screened, about 4,600 (6%) were called active. Roughly 1% stayed inconclusive and do not appear here.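 Rule for the calls: active = mean inhibition above about 93%, with at least 55% of replicates each passing it (limit read from the data, passing the limit was not always enough); inconclusive = only one of those two conditions holds; inactive = neither condition holds.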 Only a selection was taken, and actives are over-represented in it overall.

A word on the inhibition: it is the change of the read-out against control, counted positive when it falls.

The nature of the assay: growth inhibition of T. cruzi in host fibroblasts – cell-based, beta-gal Tulahuen parasites, NIH3T3 host, luminescence, primary screen (AID 624255). As to conditions: T. cruzi beta-gal in NIH3T3, GalScreen luminescence, 90 h; at 8.34 µM; hits give high values.
Take `O=S(=O)(c1ccccc1)N1CCCCN2[C@@H](CO)[C@H](c3ccc(C#Cc4cccnc4)cc3)[C@@H]2C1`: the inhibition is 90.8% (inactive). With `CN(C)CC(=O)Nc1ccc2c(c1)[C@@H]1C[C@H](CC(=O)NCC3CC3)O[C@@H](CO)[C@@H]1O2`, the inhibition was -19.8% (inactive).

As to `O=C(Nc1ccc(C(F)(F)F)cc1)N[C@@H]1CC[C@@H](CCNC(=O)c2ccccc2F)O[C@H]1CO`, the inhibition was 57.5% (inactive). Turning to `CCCNC(=O)C[C@@H]1CC[C@@H]2[C@H](COc3ccc(NC(=O)c4cc(F)cc(F)c4)cc3C(=O)N2C)O1`, the inhibition is -19.9% (inactive).

Take `CN(C)C(=O)c1ccc(-c2ccc3c(c2)[C@H]2[C@H](CCN2C(=O)c2ccc4c(c2)OCO4)[C@H](CO)N3)cc1`: the inhibition was 99.5% (active).

As for `O=C(C[C@@H]1CC[C@@H]2[C@H](COC[C@H](O)CN2S(=O)(=O)c2ccc(F)cc2)O1)NCc1ccc(Cl)c(Cl)c1`, the inhibition is 54.2% (inactive).

In the case of `CC(C)NC(=O)Nc1ccc2c(c1)C(=O)N(C)[C@@H]1CC[C@H](CC(=O)NCC3CCCCC3)O[C@@H]1CO2`, the inhibition is -5.5% (inactive). Then `C[C@@H]1CN([C@@H](C)CO)C(=O)c2cccc(NC(=O)c3nc4ccccc4s3)c2O[C@H]1CN(C)S(=O)(=O)c1cccs1`, with 82.6% (inactive). On to `C[C@@H]1CCCCO[C@H](CN(C)C(=O)Cc2ccccc2)[C@@H](C)CN([C@@H](C)CO)C(=O)c2cc(NC(=O)c3ccccc3)ccc2O1`, for which the inhibition is 46.7% (inactive). Turning to `C[C@@H]1CCCCO[C@H](CN(C)Cc2ccc(Cl)c(Cl)c2)[C@@H](C)CN([C@@H](C)CO)C(=O)c2cc(NC(=O)Nc3ccccc3)ccc2O1`, the inhibition was 70.7% (inactive). As to `C[C@H](CO)N1C[C@H](C)[C@@H](CN(C)Cc2ccc(C(=O)O)cc2)OCCCC[C@H](C)Oc2ccc(NC(=O)c3ccccc3)cc2C1=O`, the inhibition was 20.3% (inactive).

Take `CCS(=O)(=O)Nc1ccc2c(c1)C(=O)N(C)[C@H]1CC[C@H](CC(=O)N[C@@H]3CCN(Cc4ccccc4)C3)O[C@H]1CO2`: the inhibition is 71.7% (inactive). As for `COCC(=O)Nc1ccc2c(c1)C(=O)N(C)[C@H]1CC[C@H](CC(=O)Nc3ccccc3)O[C@H]1CO2`, the inhibition was 43.2% (inactive). For `CS(=O)(=O)N1[C@H](C#N)[C@H](c2ccc(C#CC3CCCC3)cc2)[C@H]1CO`, the inhibition was 91.5% (inactive). On to `CCC(=O)N1CCCCN2[C@H](C1)[C@@H](c1ccc(-c3ccc(F)cc3)cc1)[C@@H]2CO`, for which the inhibition was 101% (active). Under `C[C@@H]1CN([C@@H](C)CO)S(=O)(=O)c2ccc(C#CCC3CCCC3)cc2O[C@H]1CN(C)C(=O)CC1CC1` stands 116% (active).

As for `CCN1[C@@H]2c3ccc(C4=CCCC4)c(=O)n3C[C@@H]2[C@@H](CO)[C@@H]1C(=O)NCc1ccccn1`, the inhibition is 26.1% (inactive). As to `COc1ccc(S(=O)(=O)Nc2ccc3c(c2)C(=O)N([C@@H](C)CO)C[C@H](C)[C@@H](CN(C)Cc2ccc(C(F)(F)F)cc2)O3)cc1`, the inhibition is 105% (active). As to `O=C(C[C@H]1C[C@H]2c3cc(NC(=O)CC4CC4)ccc3O[C@H]2[C@H](CO)O1)NCc1cc(F)ccc1F`, the inhibition was -48.8% (inactive). For the compound `CC=Cc1ccc2n(c1=O)C[C@@H]1[C@@H](CO)[C@H](C(=O)N[C@@H](C)c3ccccc3)[C@H]2N1Cc1ccncc1` (mixture of isomers), the inhibition is 25.6% (inactive). Under `OC[C@@H]1[C@H](c2ccc(C#Cc3ccccc3)cc2)[C@@H]2CN(Cc3cncnc3)CCCCN12` stands 112% (active); under `CCCN(C)C[C@H]1Oc2cc(C#CC3CCCC3)ccc2S(=O)(=O)N([C@H](C)CO)C[C@@H]1C`, 98.6% (active); under `C[C@@H]1CN([C@@H](C)CO)C(=O)c2ccccc2-c2ccccc2CO[C@H]1CN(C)C(=O)Nc1ccccc1`, 24.6% (inactive).

Consider `CNC[C@@H]1OCCCC[C@@H](C)Oc2ccc(NS(C)(=O)=O)cc2C(=O)N([C@H](C)CO)C[C@@H]1C`, for which the inhibition was 4.76% (inactive). Under `CN(C)C(=O)C[C@@H]1C[C@@H]2c3cc(NC(=O)c4ccc5c(c4)OCO5)ccc3O[C@@H]2[C@H](CO)O1` stands -59.5% (inactive); under `O=C(c1cccnc1)N1C[C@H]2[C@@H](c3ccccc31)[C@H](CO)N2C(=O)C1CC1`, 32.1% (inactive). With `O=C(c1ccc(F)cc1)N1CCCCN2[C@@H](CO)[C@H](c3ccc(-c4ccccc4)cc3)[C@@H]2C1`, the inhibition was 61.8% (inactive). Consider `COc1cccc(NC(=O)N2CC[C@@H]3[C@@H](CO)N(C)c4ccc(-c5cccc(F)c5)cc4[C@@H]32)c1`, for which the inhibition was 30.5% (inactive).

Take `Cc1ccc(S(=O)(=O)N[C@H]2CC[C@@H](CC(=O)NCc3ccc(Cl)c(Cl)c3)O[C@H]2CO)cc1`: the inhibition was 64.8% (inactive). `C[C@@H]1CN([C@@H](C)CO)C(=O)c2cc(C#CC(C)(C)O)cnc2O[C@@H]1CN(C)C(=O)C1CCOCC1`: the inhibition was -1.59% (inactive). `COc1ccc(NC(=O)N[C@H]2CC[C@@H](CCNC(=O)c3cc(Cl)cc(Cl)c3)O[C@H]2CO)cc1`: the inhibition was -22.3% (inactive). Turning to `C[C@@H]1CCCCO[C@@H](CN(C)S(=O)(=O)c2ccc(Cl)cc2)[C@H](C)CN([C@@H](C)CO)C(=O)c2cc(NC(=O)Cc3ccccc3)ccc2O1`, the inhibition is 98.6% (active). For `CCCC#Cc1ccc2c(c1)O[C@H](CN(C)C(=O)C1CCCCC1)[C@H](C)CN([C@H](C)CO)S2(=O)=O`, the inhibition is 68.4% (inactive).

With `C[C@H](O)C#Cc1ccc([C@@H]2[C@H]3CN(S(=O)(=O)c4ccccc4)CCCCN3[C@H]2CO)cc1`, the inhibition was 107% (active). Consider `C[C@@H]1CCCCO[C@H](CN(C)S(=O)(=O)c2cccs2)[C@H](C)CN([C@@H](C)CO)C(=O)c2cc(NS(=O)(=O)c3cccs3)ccc2O1`, for which the inhibition was -8.67% (inactive). Then `COc1ccc(NC(=O)Nc2ccc3c(c2)C(=O)N([C@@H](C)CO)C[C@@H](C)[C@H](CN(C)C(=O)NC(C)C)OCCCC[C@H](C)O3)cc1`, with 19.2% (inactive).

Consider `CN1C(=O)c2cc(NS(C)(=O)=O)ccc2OC[C@H]2O[C@H](CC(=O)NCc3ccccc3)CC[C@H]21`, for which the inhibition is -19.6% (inactive). On to `C/C=C/c1cnc2c(c1)C(=O)N([C@@H](C)CO)C[C@@H](C)[C@H](CN(C)Cc1ccccc1)O2`, for which the inhibition is -55.6% (inactive). On to `CC=Cc1ccc2n(c1=O)C[C@H]1[C@H](CO)[C@@H](C(=O)NCc3ccncc3)N(Cc3cncnc3)[C@@H]21` (mixture of isomers), for which the inhibition is 37.5% (inactive). On to `C[C@@H]1CCCCO[C@@H](CN(C)C(=O)Nc2ccc(F)cc2)[C@H](C)CN([C@@H](C)CO)C(=O)c2cc(NS(C)(=O)=O)ccc2O1`, for which the inhibition was 23.8% (inactive).

These data come from PubChem BioAssay AID624255 (Broad Institute, 2012).
